# Rows were chosen to be rich in hits. Some 3.8% of all compounds tested hit in one or more screens of this group.
# tim10-1 inh = growth inhibitors of tim10-1 mutant yeast; inhibition, % at 20 µM; 2.2% of 330,000 active; S. cerevisiae tim10-1 ts strain growth, BacTiter-Glo, 24 h;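 active = inhibition of at least 40%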;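 also: mutant grown at 25 °C; 0% = DMSO wells with yeast and 100% = wells holding no yeast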
# NALP3 yeast inh = blocks the NALP3 inflammasome reconstituted in yeast; AID 2825; Yeast reconstituted NLRP3/ASC/caspase-1, beta-gal luminescence, 24 h; 0.39% of 330,000 active; inhibition, % at 10 µM;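 active = inhibition of 50% or more; inactive = inhibition below 50%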;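 also: plate controls were induced DMSO wells for no effect and uninduced yeast grown without galactose for full effect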
# Yeast superoxide = lowers age-related superoxide in aged yeast cells. S. cerevisiae aged cells, superoxide DHE fluorescence; active compounds read low. superoxide response (% of plate mean), % at 10 µM. 0.18% of 330,000 active;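 active = superoxide response under a set limit, about three screen SD below normal, cut at about 65% in these data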;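 also: yeast aged for seven days with compound at 30 °C before DHE staining; 100% = average MFI of all compound-treated wells on the plate with controls excluded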
# TIM10 inh = TIM10 yeast growth inhibition. S. cerevisiae TIM10 strain growth, BacTiter-Glo luminescence, 24 h. inhibition, % at 10 µM. 1.4% of 330,000 active. AID 463195;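 active = inhibition of 40% or more at the single tested concentration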;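 also: wild-type TIM10 isogenic control strain grown at permissive 25 °C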
# tim23-1 inh = tim23-1 yeast growth inhibition; 1.3% of 330,000 active; inhibition, % at 20 µM; S. cerevisiae tim23-1 growth, BacTiter-Glo luminescence, 24 h;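 active = growth inhibition of the mutant yeast at or above 50%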;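 also: temperature-sensitive mutant grown at 25 °C; plate controls were DMSO-treated mutant yeast for no effect and medium wells lacking yeast for full effect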
# tim10 confirm = TIM10 yeast growth inhibition, confirmed; 63% of 4,600 active; S. cerevisiae tim10 strain growth, BacTiter-Glo luminescence, 24 h; shares compounds with TIM10 inh; AID 463215; inhibition, % at 10 µM;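 active = inhibition of yeast growth at or above a set limit in either of two replicates at 10 µM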;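 also: this counterscreen used the strain with wild-type TIM10; 0% = yeast with DMSO and 100% = medium wells lacking yeast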
# * = called active by the depositor; . = no result shown.
SMILES,tim10-1 inh,NALP3 yeast inh,Yeast superoxide,TIM10 inh,tim23-1 inh,tim10 confirm
CCOc1ccc(S(=O)(=O)n2c([N+](=O)[O-])cnc2C)c(C)c1C,-2,15,99,97*,12,11
N/C(=N\OC(=O)c1cccc2ccccc12)c1ccccn1,22,22,131,55*,49,55*
CCn1cc(/C=C(\NC(=O)c2cc(OC)c(OC)c(OC)c2)C(=O)NCCN2CCOCC2)c2ccccc21,14,6,100,97*,-4,0
O=C(c1cc(Cl)ccc1[N+](=O)[O-])n1cnc2ccccc21,35,-4,102,41*,48,29
Cc1ccc(C(=O)N/C(=C/c2cn(-c3ccccc3)nc2-c2ccccc2)C(=O)O)cc1,-10,10,104,8,16,.
Cc1ccc(C(=O)/C=C/c2ccc3c(c2)OCCO3)c(O)c1,24,22,86,52*,48,52*
COc1ccccc1N1C(=O)C=C(Sc2nc(C)cc(C)n2)C1=O,10,-13,101,42*,-11,45*
Fc1ccc(C(c2nnnn2C2CCCC2)N2CCc3ccccc32)cc1 (stereo unspecified),30,-15,86,45*,26,18
Cc1cccc(N/C=C/c2onc(C)c2[N+](=O)[O-])c1,13,16,95,5,1,.
Cc1noc(C(=O)Nc2ccc3c(c2)OCO3)c1Cl,19,31,97,97*,16,-1
Cc1ccc(NS(=O)(=O)c2cccc([N+](=O)[O-])c2)nc1,-1,13,108,-1,-6,.
C/C(=C/c1ccccc1)C(=O)N1CCC(C)CC1,9,23,95,3,19,.
Cc1ccc(S(=O)(=O)NC2CCCc3ccccc32)cc1C (stereo unspecified),35,9,94,45*,12,-4
CN1/C(=C\C(=O)COC(=O)c2ccc([N+](=O)[O-])o2)C(C)(C)c2ccccc21,16,24,111,65*,-290,75*
O=C1c2cccc(OCC(=O)N3CCCc4ccccc43)c2CCN1Cc1ccc(F)cc1,34,3,103,43*,43,-50
COc1ccc(S(=O)(=O)N/N=C(/C)c2ccncc2)cc1OC,-4,4,94,4,0,.
Cn1cc(Br)c(C(=O)N2CCc3ccccc32)n1,13,2,97,6,7,.
O=C1/C(=C/c2cccs2)Sc2ccccc21,-1,23,112,17,15,.
CC(=O)NC1=NC(=O)/C(=C/c2cn(C(C)=O)nc2-c2ccccc2)S1,5,6,92,-21,-1,.
C#CCOCCOCCOCCNc1nc(N2CCN(C(=O)[C@H](CCCCN)n3cc([C@@H](N)CO)nn3)CC2)nc(N2CCN(C(=O)[C@H](Cc3cc4ccccc4[nH]3)n3cc([C@@H](N)CO)nn3)CC2)n1,2,25,106,7,11,.
Nc1ccnn1Cc1cccs1,4,10,102,-2,21,.
Cn1c(/C=N/NC(=O)c2ccccc2Br)nc2ccccc21,-44,16,147,1,15,.
CNc1ncc(C(=O)c2ccc(Cl)c(Cl)c2)s1,37,35,102,55*,47,30
Cc1cc(C)nc(SCc2ccc(C(=O)N/N=C3\CC(C)CC(C)(C)C3)cc2)n1 (stereo unspecified),26,6,103,40*,30,4
CCOc1cc(-c2cc(-c3ccc(C)o3)nc(N)c2C#N)ccc1O,40,6,109,43*,31,21
SMILES,tim10-1 inh,NALP3 yeast inh,Yeast superoxide,TIM10 inh,tim23-1 inh,tim10 confirm
Fc1ccc(CNCC2CCCO2)cc1 (stereo unspecified),0,26,.,97*,0,-10
C/C(=N\NC(=O)CNc1cccc2ccccc12)c1ccccc1,28,15,93,42*,31,14
O=C(NC1CCCC1)C(c1ccc(F)cc1)N(Cc1ccc(Cl)cc1)C(=O)CCl (stereo unspecified),32,-3,94,42*,46,43*
Cc1ccc(N=Cc2cc(Cc3ccccc3Cl)cc([N+](=O)[O-])c2O)c(O)c1,36,20,90,52*,40,34*
CC(=O)Oc1cc(OC(C)=O)c2c(=O)c(-c3ccc4c(c3)OCCCO4)c(C)oc2c1,3,9,114,17,32,.
O=C(Oc1ccc2c3c(c(=O)oc2c1)CCCC3)c1ccco1,30,18,98,44*,50,45*
Cc1nn2c(NCCOCCO)c3c(nc2c1-c1ccccc1)CCCC3,23,-13,107,25,19,.
COc1ccc(C(=O)N/N=C(\N)c2cc3ccccc3oc2=O)cc1,10,-15,106,-14,4,.
O=C(Nc1ccc(N2CCN(C(=O)c3ccccc3)CC2)c(Cl)c1)c1ccco1,15,20,91,45*,22,36*
S=C(NCCc1ccccc1)N/N=C/c1cccs1,33,18,103,41*,42,38*
O=C(CNS(=O)(=O)c1ccc(Br)s1)NCC1COc2ccccc2O1 (stereo unspecified),33,19,114,61*,-19,49*
COc1cccc2cc(/C(=N/O)c3ccccc3)oc12,36,21,114,55*,50,42*
CCCc1ccc(Oc2c(-c3ccc(O)c(C)c3O)n[nH]c2C)cc1,-81,23,107,63*,-297,73*
C(=N\Nc1ccccn1)/c1ccc2c(c1)OCCO2,14,31,107,18,4,.
CCN1CCN(c2ccc(Cl)cc2NC(=O)c2ccco2)CC1,-11,11,89,6,-6,.
O=C1CC(c2ccco2)CC(O)=C1C=Nc1ccccc1-c1ccccc1 (stereo unspecified),38,1,95,41*,32,25
O=C(N/C=C/n1cnc2cc(C(F)(F)F)ccc21)c1ccccc1,17,-3,104,2,3,.
COc1ccc(CNC(=O)CSc2cccc3cccnc23)cc1,14,-5,98,51*,0,12
Cc1cc(S(=O)(=O)N2CCOCC2)ccc1OCC(=O)NCc1ccco1,9,16,102,-8,5,.
Cc1cccc(CSCCNC(=S)Nc2ccccc2)c1,35,39,82,48*,45,28
Cc1ccc(Cc2cnc(NC(=O)c3cccs3)s2)cc1,35,23,98,54*,49,-15
COc1ccc(/C=C2\Cc3ccccc3C2=O)cc1OC,.,.,96,.,.,.
Cc1ccc(NC(=O)CN2C(=O)c3ccccc3C2=O)c(C)c1,-25,20,100,97*,-13,1
CCNC(=S)NN=C1c2ccccc2-c2ccccc21,37,41,110,44*,7,25

# From PubChem
